Laboratory results reported in the antibiotic and cytotoxicity screens of Wong et al. (2023).
Among all 39,000 compounds or so, about 500 (1.3%) were called active. For the sample, actives were picked, then their nearest neighbours and some compounds at random.

What follows are compounds tested on S. aureus RN4220 (assay: growth inhibition call (relative growth <= 0.2)). Settings: 50 µM.

Structure (SMILES)	growth inhibition call
COC1CC(OC2C(C)=CCC3CC(CC4(CCC(C)C(C5CCCCC5)O4)O3)OC(=O)C3C=C(C)C(=NO)C4OCC(=CC=CC2C)C34O)OC(C)C1O (stereo unspecified)	inactive
CO[C@@H](CN(C)S(=O)(=O)c1cn(C)cn1)[C@@H](C)CN(C(=O)Nc1ccc(C(F)(F)F)cc1)[C@@H](C)CO	active
CC(C)(C)[S@](=O)N1Cc2cc(C(=O)NCc3ccccc3F)nc(-c3cccc(-c4ccncc4)c3)c2[C@@H]1CCO	inactive
COc1ccc(COC[C@]23N=C4SCc5ccccc5CN4[C@H](c4ccccc4O2)[C@H]3COC(=O)NCCCCCC(=O)NO)cc1	inactive
Cc1cc(=O)c(C(=O)N[C@@H](C(=O)N[C@@H]2C(=O)N3C(C(=O)O)=C(CSc4nnnn4C)CS[C@H]23)c2ccc(O)cc2)c[nH]1	active
C[C@H](O)C#Cc1ccc2c(c1)O[C@H](CN(C)C(=O)c1ccccc1)[C@H](C)CN([C@H](C)CO)S2(=O)=O	inactive
CCCN(C)C[C@H]1OCCCC[C@@H](C)Oc2ccc(NC(=O)Nc3ccc(F)cc3)cc2C(=O)N([C@@H](C)CO)C[C@H]1C	active
CCS(=O)(=O)Nc1ccc2c(c1)C(=O)N(C)[C@H]1CC[C@@H](CC(=O)N3CCN(C)CC3)O[C@@H]1CO2	inactive
O=S1(=O)C[C@@H]2NC(=S)N[C@@H]2C1	inactive
C[C@@H]1CN([C@H](C)CO)C(=O)Cc2cc(NS(=O)(=O)c3ccc(Cl)cc3)ccc2O[C@@H]1CN(C)S(C)(=O)=O	inactive
C[C@@H]1CN([C@H](C)CO)C(=O)c2cccc(NS(C)(=O)=O)c2O[C@H]1CN(C)C(=O)Nc1ccccc1	inactive
C=C(NC(=O)C(=C)NC(=O)c1csc(C2=N[C@@H]3c4csc(n4)[C@@H]4NC(=O)c5csc(n5)[C@H](C(C)(O)[C@@H](C)O)NC(=O)[C@H]5CSC(=N5)/C(=C/C)NC(=O)[C@H]([C@@H](C)O)NC(=O)c5csc(n5)[C@]3(CC2)NC(=O)[C@@H](C)NC(=O)C(=C)NC(=O)[C@@H](C)NC(=O)[C@@H]([C@H](C)CC)N[C@H]2C=Cc3c([C@@H](C)O)cc(nc3[C@@H]2O)C(=O)O[C@H]4C)n1)C(N)=O (stereo partly specified)	inactive
CC(=O)OC1(C(C)=O)CCC2C3CC(C)C4=CC(=O)CCC4(C)C3CCC21C (stereo unspecified)	inactive
C[C@@H]1CN([C@@H](C)CO)C(=O)c2cc(NC(=O)CCC(F)(F)F)ccc2O[C@@H]1CN(C)Cc1ccc(Oc2ccccc2)cc1	inactive
COC1=C2C[C@H](C)C[C@H](OC)[C@@H](O)[C@H](C)/C=C(\C)[C@H](OC(N)=O)[C@H](OC)/C=C/C=C(\C)C(=O)NC(=CC1=O)C2=O	inactive
COc1ccccc1-c1ccc2c(c1)O[C@@H](CN(C)C(=O)c1cccnc1)[C@@H](C)CN([C@@H](C)CO)S2(=O)=O	inactive
C[C@H](CO)N1C[C@H](C)[C@H](CN(C)S(=O)(=O)c2ccccc2)OCCCC[C@H](C)Oc2ccc(NS(=O)(=O)c3cn(C)cn3)cc2C1=O	inactive
CC1(C)SC2C(NC(=O)COc3ccccc3)C(=O)N2C1C(=O)[O-].[K+] (stereo unspecified)	active
O=C(C[C@H]1CC[C@H]2[C@@H](COC[C@@H](O)CN2C(=O)Nc2ccc(Cl)cc2)O1)NCCc1ccncc1	inactive
CCCC(=O)Nc1ccc2c(c1)OC[C@@H](C)N(C(=O)Cc1cccnc1)C[C@@H](C)[C@H](OC)CN(C)C2=O	inactive
O=C(Nc1ccc(Cl)cc1)Nc1ccc(Cl)c(Cl)c1	active
Cc1ccc(S(=O)(=O)Nc2ccc3c(c2)C(=O)N([C@H](C)CO)C[C@H](C)[C@H](CN(C)S(=O)(=O)c2ccc(F)cc2)OCCCC[C@@H](C)O3)cc1	inactive

Structure (SMILES)	growth inhibition call
O=C(C[C@@H]1CC[C@@H]2[C@H](COC[C@H](O)CN2C(=O)Nc2cccc(Cl)c2)O1)NCc1ccccc1F	inactive
Cc1noc(C)c1S(=O)(=O)N(C)C[C@@H]1Oc2ccc(NS(C)(=O)=O)cc2CC(=O)N([C@H](C)CO)C[C@H]1C	inactive
C[C@H]1CN([C@@H](C)CO)C(=O)c2cc(NC(=O)Nc3ccc(C(F)(F)F)cc3)ccc2O[C@@H]1CN(C)C(=O)Nc1ccc2c(c1)OCO2	inactive
C[C@H]1CCCCO[C@H](CN(C)C(=O)Cc2ccccc2)[C@@H](C)CN([C@@H](C)CO)C(=O)c2cc(NC(=O)Nc3ccc(F)cc3)ccc2O1	inactive
C[C@@H]1CN([C@H](C)CO)C(=O)CCCn2cc(nn2)CO[C@H]1CN(C)C(=O)Nc1ccc(C(F)(F)F)cc1	active
COc1ccc2c3c([nH]c2c1)[C@H](CO)N(Cc1ccc(cc1)Cl)C[C@]13CCN(CCc2ccccc2)CC1	inactive
COc1ccc(S(=O)(=O)N(C)C[C@@H]2Oc3ccc(NC(=O)c4ccncc4)cc3C(=O)N([C@H](C)CO)C[C@H]2C)cc1	inactive
Cc1ccc(S(=O)(=O)Nc2cccc3c2O[C@@H](CN(C)CC2CC2)[C@@H](C)CN([C@H](C)CO)C3=O)cc1	inactive
CCCC#Cc1ccc2c(c1)O[C@H](CN(C)Cc1ccc3c(c1)OCO3)[C@H](C)CN([C@@H](C)CO)S2(=O)=O	inactive
C[C@@H]1CN([C@@H](C)CO)C(=O)c2cc(NC(=O)C3CCCCC3)ccc2O[C@@H](C)CCCCO[C@H]1CN(C)Cc1ccc(C(F)(F)F)cc1	inactive
C[C@@H]1CN([C@H](C)CO)S(=O)(=O)c2ccc(C#Cc3ccc(F)cc3)cc2O[C@H]1CN(C)C(=O)CN(C)C	inactive
CCC1OC(=O)C(C)C(OC2CC(C)(OC)C(O)C(C)O2)C(C)C(OC2OC(C)CC(N(C)C)C2O)C(C)(O)CC(C)C(=NOCOCCOC)C(C)C(O)C1(C)O (stereo unspecified)	active
O=C(O)[C@@H]1CCCCN1	inactive
Cl.O=C(O)c1cn(-c2ccc(F)cc2)c2cc(N3CCNCC3)c(F)cc2c1=O	active
COc1cc(Nc2nc3ccccc3nc2NS(=O)(=O)c2ccc(NC(=O)c3ccc(C)c(OC)c3)cc2)cc(OC)c1	inactive
COc1ccc2c3c(n(c2c1)C)[C@H](CO)N(CC1CCOCC1)C[C@]13CN(C1)C(=O)Cc1cccnc1	inactive
C[C@H]1CN([C@@H](C)CO)C(=O)Cc2cc(NS(=O)(=O)c3ccc(Cl)cc3)ccc2O[C@@H]1CN(C)S(=O)(=O)c1cn(C)cn1	inactive
C[C@H](CO)N1C[C@H](C)[C@H](CN(C)C(=O)Nc2ccc(F)cc2)OCc2ccccc2-c2ccccc2C1=O	inactive
Cc1ccc(S(=O)(=O)N(C)C[C@H]2Oc3ccc(NS(=O)(=O)c4ccccc4)cc3C(=O)N([C@@H](C)CO)C[C@H]2C)cc1	inactive
C[C@@H]1CN([C@H](C)CO)C(=O)c2cccc(NC(=O)Nc3ccc(C(F)(F)F)cc3)c2O[C@@H]1CN(C)Cc1ccc(Oc2ccccc2)cc1	inactive
CO[C@@H]1[C@@H](OC(=O)c2ccc(C)[nH]2)[C@@H](O)[C@@H](Oc2ccc3c(c2C)OC(=O)[C@H](NC(=O)c2[nH]cc(CC(=O)Nc4cc5ccc(O[C@@H]6OC(C)(C)[C@H](OC)[C@@H](OC(=O)c7ccc(C)[nH]7)[C@H]6O)c(C)c5oc4=O)c2C)C3)CC1(C)C	inactive
CC[C@H]1OC(=O)[C@H](C)[C@@H](O[C@H]2C[C@@](C)(OC)[C@@H](O)[C@H](C)O2)[C@H](C)[C@@H](O[C@@H]2O[C@H](C)C[C@H](N(C)C)[C@H]2O)[C@](C)(O)C[C@@H](C)C(=O)[C@H](C)[C@@H](O)[C@]1(C)O	active

Structure (SMILES)	growth inhibition call
C[C@@H]1CN([C@H](C)CN(C)C)C(=O)c2cc(NC(=O)Cc3cn(C)c4ccccc34)ccc2O[C@H]1CN(C)S(=O)(=O)c1ccc(Cl)cc1	inactive
Cc1ccc(C)c(OCCCC(C)(C)C(=O)O)c1	inactive
C[C@H](CO)N1C[C@H](C)[C@H](CN(C)C(=O)Nc2ccc(C(F)(F)F)cc2)OCc2cnnn2CCCC1=O	inactive
Cn1c(=O)c2c(ncn2CC(=O)N2CCN(c3ccccc3F)CC2)n(C)c1=O	inactive
Cc1ccccc1[C@@H](c1ncccc1C)N(C)C(=O)C1CCN(CCOc2ccc(Cl)cc2Cl)CC1	active
C/C=C/c1ccc2c(c1)O[C@H](CN(C)Cc1ccc(C(=O)O)cc1)[C@@H](C)CN([C@H](C)CO)S2(=O)=O	inactive
O=C(NOC[C@H](O)CO)c1cc(Br)c(F)c(F)c1Nc1ccc(I)cc1F	inactive
C[C@H]1CN([C@@H](C)CO)C(=O)c2cc(NC(=O)c3ccncc3)ccc2O[C@@H]1CN(C)S(=O)(=O)c1ccc(F)cc1	inactive
Cn1nnnc1SCC1=C(C(=O)[O-])N2C(=O)C(NC(=O)C(OC=O)c3ccccc3)C2SC1.[Na+] (stereo unspecified)	active
O=C(C[C@@H]1CC[C@@H]2[C@H](COC[C@H](O)CN2S(=O)(=O)c2ccccc2)O1)N1CCOCC1	inactive
C[C@@H]1CCCCO[C@@H](CN(C)S(=O)(=O)c2ccc(F)cc2)[C@@H](C)CN([C@@H](C)CO)C(=O)c2cc(NC(=O)Cc3ccccc3)ccc2O1	inactive
C[C@@H]1CN([C@H](C)CO)C(=O)c2cc(NS(=O)(=O)c3cccs3)ccc2O[C@@H](C)CCCCO[C@@H]1CN(C)S(=O)(=O)c1ccc(Cl)cc1	inactive
Cc1cc(C(C)(C)CC(C)(C)C)ccc1OCCOCC[N+](C)(C)Cc1ccccc1.[Cl-]	active
C[C@H]1CN([C@@H](C)CO)C(=O)Cc2cc(NS(=O)(=O)c3cn(C)cn3)ccc2O[C@@H]1CN(C)S(C)(=O)=O	inactive
C[C@H](CO)N1C[C@H](C)[C@@H](CN(C)C(=O)c2ccncc2)OCCCC[C@H](C)Oc2ccc(NS(=O)(=O)c3ccc(Cl)cc3)cc2C1=O	inactive
Cc1ccc(S(=O)(=O)N(C)C[C@H]2Oc3c(NC(=O)C4CC4)cccc3C(=O)N([C@H](C)CO)C[C@@H]2C)cc1	inactive
C[C@H](CO)N1C[C@H](C)[C@@H](CN(C)S(=O)(=O)c2cn(C)cn2)Oc2ccc(NC(=O)Nc3ccc4c(c3)OCO4)cc2CC1=O	inactive
CO[C@@]12[C@@H]3N[C@@H]3CN1C1=C(C(=O)C(N)=C(C)C1=O)[C@@H]2COC(N)=O	active
CC(C)NC(=O)N(C)C[C@H]1Oc2ccc(NS(=O)(=O)c3cn(C)cn3)cc2C(=O)N([C@@H](C)CO)C[C@H]1C	inactive
C[C@@H]1CN([C@H](C)CO)C(=O)c2cccc(NS(=O)(=O)c3ccccc3)c2O[C@@H]1CN(C)Cc1ccncc1	inactive
Cn1c(-c2ccccc2)c[nH]c1=S	inactive
CC(C)[C@H]1CC[C@@H](C)C[C@@H]1NC(=O)c1cccc2ccccc12	inactive
